# Inconclusive results are not listed. The source made the active and inactive calls. Calls come from the whole dose curve; as a rule, active = well fitted cell-killing curve with a large enough effect; inconclusive = small, poorly fitted or top-dose-only effect, or effect the other way; inactive = no such curve, though single readings can be large or run the other way.
# Assay: Viability qHTS for spleen associated tyrosine kinase inhibitor (SYKi) drug resistant MV4-11 cells (AID 1963824); note: nearly all actives have a fitted effect of over 35% in size
# Conditions: SYKi-resistant MV4-11 viability, CellTiter-Glo, 72 h; series mostly up to 45 µM
# Procedure, shortened: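 SYK-inhibitor-resistant MV4-11 AML cells were seeded at 500 per well onto compound and cultured 72 hours (37 °C, 5% CO2). CellTiter-Glo was then added, and after 10 min at room temperature, luminescence gave viability.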
# Potency is the fitted concentration of half-maximal effect.
SMILES,Potency,"viability, % of control"
CC(=O)[C@@H]1CC[C@]2(C(=O)O)CC[C@]3(C)C(CCC4[C@@]5(C)CC[C@H](O)C(C)(C)C5CC[C@]43C)C12 (stereo not given in full),7.09 µM (active),
CC[C@H]1OC(=O)[C@](C)(F)C(=O)[C@H](C)[C@@H](O[C@@H]2O[C@H](C)C[C@H](N(C)C)[C@H]2O)[C@](C)(OC)C[C@@H](C)C(=O)[C@@H](C)[C@H]2N(CCCCn3cc(-c4cccc(N)c4)nn3)C(=O)O[C@]12C,10.3 µM (active),
C/C=C(\C)C(=O)O[C@@H]1[C@@H](C)[C@]2(O)[C@@H]3C=C(C)C(=O)[C@H]3CC(CO)=C[C@H]2C2C(C)(C)[C@@]21OC(=O)C(C)CC (stereo not given in full),0.448 µM (active),
[2H]C([2H])(Nc1nc(-c2ccccc2C([2H])(C([2H])([2H])[2H])C([2H])([2H])[2H])ncc1C)c1ccc(-n2ccnn2)cc1,11.8 µM (active),
COc1ncc(Nc2ncc([C@@H](C)N3CCN(S(C)(=O)=O)CC3)cc2-c2nc(C)nc(N)n2)cc1F,inactive,
Clc1ccc2ncc(-c3cccc(NC4CCNC4)n3)n2c1 (stereo not given),0.0103 µM (active),
O=C(O)c1cc(N(Cc2ccc(C3CCCCC3)cc2)C(=O)c2ccc(Oc3ccccc3)cc2)ccc1O,16.4 µM (active),
C[C@@H]1O[C@@H](O[C@H]2CC[C@@]3(C)C(CC[C@]4(C)C3CC=C3[C@@H]5CC(C)(C)CC[C@]5(C(=O)O[C@@H]5O[C@H](CO)[C@@H](O)[C@H](O)[C@H]5O)CC[C@]34C)[C@]2(C)CO)[C@H](O)[C@H](O[C@@H]2O[C@H](CO)[C@@H](O)[C@H](O)[C@H]2O)[C@H]1O (stereo not given in full),3.9 µM (active),
Cc1c(C(=O)Nc2ccc(Oc3ccnc4[nH]cc(-c5ccccc5)c34)c(F)c2)c(=O)n(-c2ccc(F)cc2)n1C,0.0206 µM (active),
Nc1nc(NCC2CCC(CNS(=O)(=O)c3cccc4ccccc34)CC2)nc2ccccc12 (stereo not given),2.31 µM (active),
CCNC(=O)N1CCN(CCCC(c2ccc(F)cc2)c2ccc(F)cc2)CC1,18.8 µM (active),
CC12CCC(=O)C=C1C(O)CC1C2C(O)CC2(C)C1CC[C@]2(O)C(=O)CO (stereo not given in full),,90% [at 9.25 µM] (inactive)
C[C@H]1CC[C@@]2(OC1)O[C@H]1CC3C4CC[C@H]5C[C@@H](O)CC[C@]5(C)C4CC(=O)[C@]3(C)[C@H]1[C@@H]2C (stereo not given in full),inactive,
C=C[C@@H]1[C@H](O[C@@H]2O[C@H](CO)[C@@H](O)[C@H](O)[C@H]2O)OC=C(C(=O)O)[C@H]1CCOC(=O)/C=C/c1ccc(O)c(O)c1,inactive,
C=C1C[C@]23C[C@H]1CC[C@H]2[C@]1(C)CCC[C@@]2(CO)C(=O)O[C@H]([C@H]21)[C@@H]3O,inactive,
COc1ccccc1-c1c[nH]c2ncc(-c3cncc(C(=O)N(C)C)c3)cc12,1.84 µM (active),
C/C=C/C=C/C=C/C(=O)O[C@@H]1C=C(CO)C(O)(C(=O)OC)[C@@]2(C)CCCC(C)(C)C12 (stereo not given in full),10 µM (active),
COC(CCc1ccc(O)cc1)CC(=O)CCc1ccc(O)cc1 (stereo not given),14.3 µM (active),
O=C(Nc1cc(C(F)(F)F)ccc1N1CCCCC1)c1ccncc1,14.6 µM (active),
O=C(Nc1cnccc1Cl)N1CCN(Cc2ccc3c(c2)OC(F)(F)O3)CC1,5.9 µM (active),
CC1(C)CCCC2(C)C3=C(C(=O)OC3O)C(O)CC12 (stereo not given),inactive,
O=C(O)/C=C/c1cc2c(cc1O[C@@H]1O[C@H](CO)[C@@H](O)[C@H](O)[C@H]1O)OCO2,inactive,
O=C1NC(=O)/C(=C\c2ccc3c(c2)OC(F)(F)O3)S1,14.6 µM (active),
CC(C)(C[C@@](O)(Cc1cc2ccncc2[nH]1)C(F)(F)F)c1cc(F)ccc1O,2.31 µM (active),
C[C@@H]1O[C@@H](O[C@H]2[C@H](O)[C@@H](C(=O)O)O[C@@H](O[C@H]3CC[C@@]4(C)C(CC[C@]5(C)C4CC=C4C6CC(C)(C)CC[C@]6(C(=O)O)CC[C@]45C)C3(C)C)[C@@H]2O[C@@H]2OC[C@@H](O)[C@H](O)[C@H]2O)[C@H](O)[C@H](O)[C@H]1O (stereo not given in full),,92.4% [at 9.25 µM] (inactive)

# Source: PubChem BioAssay (NCATS)
